Reference: PubChem BioAssay AID1209 (Sanford-Burnham Center for Chemical Genomics, 2008)
Screen size: about 190,000 compounds; about 810 (0.43%) were called active. This is one part of a sample in which actives are shown more often than they occur. Cut-off read from the data, not from the text of the source: active = inhibition above about 50%; inactive = the rest.

These molecules were tested against Mannose-6-phosphate isomerase (Homo sapiens) (UniProt P34949) (assay: inhibitors of human PMI, primary screen, biochemical, fluorescence intensity, coupled assay (AID 1209;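 note: plate controls were DMSO vehicle for no effect and wells lacking substrate for full effect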)). Conditions: purified PMI enzyme, at 20 µM, stronger effect = higher value.
Chain of Mannose-6-phosphate isomerase (Homo sapiens) (P34949 whole entry, looked up): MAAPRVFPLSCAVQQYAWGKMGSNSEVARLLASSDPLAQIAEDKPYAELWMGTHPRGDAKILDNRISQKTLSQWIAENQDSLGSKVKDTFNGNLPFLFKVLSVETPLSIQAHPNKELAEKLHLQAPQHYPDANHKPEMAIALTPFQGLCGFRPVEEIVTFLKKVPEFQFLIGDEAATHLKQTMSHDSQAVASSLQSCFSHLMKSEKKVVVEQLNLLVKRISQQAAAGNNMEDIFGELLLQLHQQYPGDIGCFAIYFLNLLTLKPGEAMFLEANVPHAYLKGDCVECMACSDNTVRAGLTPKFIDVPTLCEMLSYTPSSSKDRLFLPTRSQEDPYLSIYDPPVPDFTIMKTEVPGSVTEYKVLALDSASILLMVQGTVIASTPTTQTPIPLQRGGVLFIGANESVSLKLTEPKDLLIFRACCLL

| SMILES | inhibition |
| --- | --- |
| Cc1nc2c(C(=O)NCCc3ccccc3Cl)c[nH]n2c(=O)c1Cl | 2.9% (inactive) |
| CCOC(=O)C1(C)C=C(Nc2ccc(OCC)cc2)C(=O)N1c1ccccc1 (stereo unspecified) | 11.1% (inactive) |
| Clc1cccc(-c2nnc3sc(-c4ccc5c(c4)OCO5)nn23)c1 | 9.8% (inactive) |
| Cc1ccc(NCCC(=O)c2cccc([N+](=O)[O-])c2)c(C)c1 | 55.7% (active) |
| O=C(NNC(=O)c1cc(OCC(F)(F)F)ccc1OCC(F)(F)F)c1ccc(Cl)c(Cl)c1 | 16.5% (inactive) |
| COc1ccc(N2CCN(S(=O)(=O)c3cccc(C(F)(F)F)c3)CC2)cc1 | -0.4% (inactive) |
| Cc1cc(N2CCOCC2)nc2ccc(NC(=S)N3CCCCC3C)cc12 (stereo unspecified) | 52.4% (active) |
| COc1cccc2c1C(=O)c1ccc3ccccc3c1C2=O | -43.2% (inactive) |
| CCOC(=O)C1(Cc2ccc(OC)cc2)CCN(C(=O)CCc2cccnc2)CC1 | 7.6% (inactive) |
| CCOC(=O)C1C(=O)NC(SCC(=O)OC)=C(C#N)C1c1ccccc1OCC (stereo unspecified) | 14.3% (inactive) |
| COc1cc(/C=C/C(=O)CC(=O)/C=C/c2ccc(O)c(OC)c2)ccc1O | 5.3% (inactive) |
| Cc1cc(C)cc(N2C(=O)c3nccnc3C2=O)c1 | 1.6% (inactive) |
| CC1=CC(=O)c2ccccc2C1=O | -57.7% (inactive) |
| CCCCn1c(-c2sccc2C)n[nH]c1=S | 8.1% (inactive) |
| COc1cc2cc(CN(CCc3cccc(C)c3)C(=S)NCCCN3CCOCC3)c(=O)[nH]c2cc1OC | 10.1% (inactive) |
| S=c1[nH]nc(Cc2ccc(Br)cc2)n1/N=C/c1ccc(Cl)cc1 | 51.1% (active) |
| CCN1CCc2c(C#N)c(NCc3ccccc3)nc(N(CC)CC)c2C1 | 3% (inactive) |
| O=C1CCC([N+](=O)[O-])C(c2ccccc2Cl)N1 (stereo unspecified) | 2.8% (inactive) |
| N=C1C(c2ccccc2)=C(O)CN1c1cccc(S(N)(=O)=O)c1 | 10.1% (inactive) |
| O=C(Nc1cnn(Cc2ccc(F)cc2)c1)C(c1ccccc1)c1ccccc1 | 16% (inactive) |
| Cc1sc(/N=C/c2ccccc2O)c(C#N)c1C | 0.9% (inactive) |
| CCN(CC)S(=O)(=O)c1ccc(C(=O)NCc2n[nH]c(=S)n2Cc2ccccc2)cc1 | 10.2% (inactive) |
| FC(F)Oc1ccc(NC(=S)NN2CCOCC2)cc1 | -3.1% (inactive) |
| Cc1cc(C)n(-c2ccc([N+](=O)[O-])cc2)n1 | 7% (inactive) |
| COc1ccc(OC)c2c(C)cc(NCCN3CCOCC3)nc12 | 11.7% (inactive) |
| CCOC(=O)c1c(-c2ccc(C)s2)csc1NC(=O)c1cccs1 | 1.1% (inactive) |

| SMILES | inhibition |
| --- | --- |
| COc1cccc(NC(=O)C2CC(=O)n3cnnc3S2)c1 (stereo unspecified) | 51.1% (active) |
| COc1cccc(C(=O)OCC(=O)NCCc2ccccc2)c1OC | -5.9% (inactive) |
| Nc1ccc(Cc2ccc(N)c(O)c2)cc1O | 5.5% (inactive) |
| O=c1c2ccccc2sn1-c1ccccc1 | 87.2% (active) |
| Cc1nn(CC(=O)Nc2nccs2)c(C)c1[N+](=O)[O-] | -3.9% (inactive) |
| COC(=O)c1cccc(NS(=O)(=O)c2ccc(NC(C)=O)cc2)c1C | -4.2% (inactive) |
| COc1ccc(/C=N/NC(=O)c2nn(-c3ccc(Cl)cc3)c(=O)c3c(N)scc23)cc1 | 50.7% (active) |
| Cc1cccc(NC(=O)c2sc3nc4c(c(-c5cccs5)c3c2N)CN(C)CC4)c1 | -14.8% (inactive) |
| CN(CCO)c1nc(N)c2c(N)nc3c(c2c1C#N)CC(=O)N3Cc1cccs1 | 13.6% (inactive) |
| CCc1ccccc1N1CSC2=C(C#N)C(c3cc(OC)c(OC)cc3OC)CC(=O)N2C1 (stereo unspecified) | 46% (inactive) |
| O=c1[nH][nH]c(-c2ccccc2)c1C=Nc1ccc(Cl)cc1 | -4.3% (inactive) |
| O=C(COc1ccccc1)NCC(=O)Nc1ccc(S(=O)(=O)NCc2ccco2)cc1 | 9.9% (inactive) |
| Oc1ccc(/C=N/Nc2ccc(C(F)(F)F)cn2)cc1O | 61.6% (active) |
| CCn1c(C)c(CS(=O)(=O)c2ccccc2)[nH]c1=O | 85.5% (active) |
| CCOC(=O)C1CCN(CCC(=O)Nc2ccc(Cl)cc2)CC1 | 7.1% (inactive) |
| Cc1cc(C(C)(C)C)c(O)c(C(C)(C)C)c1 | 0% (inactive) |
| CCOc1ccc(S(=O)(=O)NCc2ccccc2)cc1C(N)=O | 8.4% (inactive) |
| O=C(CCc1ccccc1)Nc1cccc(NC(=O)CCc2ccccc2)c1 | 13.7% (inactive) |
| O=[N+]([O-])c1cc(/C=N/n2c(-c3ccncc3)n[nH]c2=S)ccc1Cl | 2.2% (inactive) |
| Cc1noc(C)c1COC(=O)CNC(=O)c1ccc(Cl)cc1 | -4.1% (inactive) |
| CC1CCc2c(sc(NC(=O)CCCn3cnc([N+](=O)[O-])n3)c2C(N)=O)C1 (stereo unspecified) | 1.2% (inactive) |
| C/C(=N\N=C(N)N)c1cccc(Cl)c1 | 11.7% (inactive) |
| COc1ccc(-c2ccc(C(=S)N3CCN(C(C)=O)CC3)o2)cc1 | 62% (active) |
| O=C(Nc1ccc(S(=O)(=O)N2CCOCC2)cc1)c1ccc2c(c1)S(=O)(=O)c1ccccc1C2=O | -4.6% (inactive) |
| COC(=O)C(N)Cc1ccc(O)cc1 (stereo unspecified) | -4.5% (inactive) |
| Cc1ccc(SCc2ccc(C(=O)NCc3ccncc3)cc2)cc1 | 0.9% (inactive) |

| SMILES | inhibition |
| --- | --- |
| COc1ccc(-c2csc(Nc3ccc(S(=O)(=O)Nc4cc(C)on4)cc3)n2)cc1C | 18.4% (inactive) |
| CCCC(=O)C1=C(O)C(c2cccc(Oc3ccccc3)c2)CCC1=O (stereo unspecified) | -21% (inactive) |
| O=[N+]([O-])C1=CC=C2C(=NC3(CCCCC3)N2O)C1=NCCO | 81.4% (active) |
| O=C(Nc1nnc(COc2ccc(Cl)cc2)s1)c1ccco1 | 62.4% (active) |
| Nc1ccc(-n2cnc3cc([N+](=O)[O-])ccc32)cc1 | 53.9% (active) |
| OCc1ccc(O)c2ncccc12 | 27% (inactive) |
| CC(=O)Nc1cc2nn(-c3ccccc3)nc2cc1Cl | 0.2% (inactive) |
| COc1ccc(NC(=O)N2CCCC2C(=O)Nc2ccc(C)cc2)cc1 (stereo unspecified) | 1.2% (inactive) |
| Cc1cc(C)cc(N(C(=O)CNS(=O)(=O)c2ccccc2)C(C(=O)NCc2ccccc2)c2ccc(C)o2)c1 (stereo unspecified) | 18.8% (inactive) |
| CCOC(=O)N1CCN(C(=O)c2ccc(S(=O)(=O)NCc3ccco3)cc2)CC1 | -4.2% (inactive) |
| O=C(CSc1ccc([N+](=O)[O-])cc1)Nc1cccc(S(=O)(=O)Nc2ccccc2F)c1 | 62.2% (active) |
| CCCCn1c(SCC(=O)NCc2cccs2)nc2c1c(=O)n(C)c(=O)n2C | 9% (inactive) |
| Cc1ccc(OC(=O)c2cccc(C(=O)Oc3ccc(C)cc3)n2)cc1 | 11.1% (inactive) |
| CCOC(=O)c1nnc(-c2ccc(C)cc2)nc1Oc1ccccc1Cl | 13.7% (inactive) |
| O=C(Nc1cccc(S(=O)(=O)Nc2ccccc2F)c1)c1ccc2ccccc2n1 | 70.4% (active) |
| CCC(C)(C)NC(=O)C(c1ccco1)N(C(=O)c1csnn1)c1cccc(F)c1 (stereo unspecified) | -1.3% (inactive) |
| COc1cc(CNc2ccc(N3CCOCC3)cc2)cc(Br)c1OC | -0.4% (inactive) |
| CCCCCNC(=O)c1ccc2c(=O)n(CCOC)c(=O)[nH]c2c1 | -5.7% (inactive) |
| CN(C)NC(=S)Nc1ccc2nc(-c3ccccn3)c(-c3ccccn3)nc2c1 | -8.4% (inactive) |
| O=C(/C=C/c1ccc(S(=O)(=O)N2CCOCC2)cc1)NC(=S)NCCCn1ccnc1 | -0.5% (inactive) |
| CCOc1cc(NC(=O)CCl)c(OCC)cc1NC(C)=O | -3.2% (inactive) |
| COc1ccc(/C=N/NC(=O)CCN2CCN(c3ccccc3)CC2)c(OC)c1OC | -3.2% (inactive) |
| CCCNC(=O)COC(=O)c1ccccc1OCC(=O)Nc1ccc(Br)cc1 | -10.2% (inactive) |
| COc1ccc2c(c1)-c1nc(/N=C/c3ccccc3O)sc1CC2 | 70% (active) |
| COc1ccccc1/C=N/NC1=NCCCCC1 | 2.7% (inactive) |
| CCc1cc(C(=O)NNC(=S)Nc2ccccc2C)cs1 | -8.6% (inactive) |

| SMILES | inhibition |
| --- | --- |
| COc1ccc(CNC(=O)C(c2ccco2)N(C(=O)CNS(=O)(=O)c2ccccc2)c2ccccc2C)cc1 (stereo unspecified) | 14% (inactive) |
| COCCNC(=S)Nc1ccc([N+](=O)[O-])cc1C | 2% (inactive) |
| Cc1cccc(N2C(=O)CC(Sc3ncn[nH]3)C2=O)c1 (stereo unspecified) | 34.7% (inactive) |
| Cc1ccc(/C=N/NC(=O)CN2CCN(S(=O)(=O)c3ccc(Br)cc3)CC2)s1 | 4.9% (inactive) |
| Cc1cccc(NC(=O)CSc2nnc(-c3n[nH]c4ccccc34)o2)c1 | 17.6% (inactive) |
| Cc1cc(C)nc(NC(=O)c2c(-c3c(Cl)cccc3Cl)noc2C)n1 | 9.1% (inactive) |
| CCN(CC)c1ccc(/C=N/N2CCOCC2)c(O)c1 | 19.6% (inactive) |
| OCCCc1ccc(O)c(O)c1 | 35.2% (inactive) |
| Cc1c(C(=O)N/N=C/c2ccc(-c3ccccc3[N+](=O)[O-])o2)sc(N)c1C#N | 55.1% (active) |
| Nc1ccc(SCC(=O)Nc2cccc([N+](=O)[O-])c2)cc1 | -7.1% (inactive) |
| CCCOc1ccc(C2NC(=S)NC(C)=C2C(=O)c2ccccc2)cc1OC (stereo unspecified) | -34.6% (inactive) |
| O=C(CSc1ncccn1)N1CCN(C(c2ccccc2)c2ccccc2)CC1 | 20.8% (inactive) |
| Fc1ccc(C2CCCN2Cc2nc(Cc3ccccc3)no2)cc1 (stereo unspecified) | -7% (inactive) |
| COc1ccc(Nc2nc3ccc(OC)cc3s2)cc1 | -0.9% (inactive) |
| CC1=C(CC(=O)c2ccc(Cl)cc2)C(=O)c2ccccc2C1=O | -15.5% (inactive) |
| Cc1ccc(S(=O)(=O)N2CCC(C(=O)N[C@H](C(=O)NCc3ccco3)C(C)C)CC2)cc1 | -3.1% (inactive) |
| Cc1ccc(NCc2ccccc2O)cc1 | 13.8% (inactive) |
| CCS(=O)(=O)c1ccc(O)c(NC(=O)COc2ccc(OC)cc2)c1 | 9.9% (inactive) |
| Oc1ccccc1/C=C/c1noc(-c2ccccc2O)n1 | -7% (inactive) |
| Cc1ccc(-n2[nH]c(C)c(C=Nc3ccc4[nH]c(=O)[nH]c4c3)c2=O)cc1 | 16.2% (inactive) |
| CC(=O)C1=C(c2ccc(Br)cc2)C(=O)c2ccccc2C1=O | 80.3% (active) |
| COCCNC(=S)Nc1cccc2cnccc12 | 17.7% (inactive) |
| O=C(CCc1ccc(S(=O)(=O)N2CCOCC2)cc1)N/N=C/c1ccc(F)cc1F | 4.8% (inactive) |
